High-throughput results deposited in PubChem BioAssay by several laboratories.
PfHsp90 set2 – inhibits growth of yeast expressing Plasmodium falciparum Hsp90. S. cerevisiae expressing PfHsp90, BacTiter-Glo ATP, 48 h; yeast lacking PDR1 and PDR3 efflux regulators. inhibition, % at 9.4 µM. AID 504621. 310,000 compounds, 0.32% hits;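 active = every replicate shows inhibition above about 80%, whatever the replicate mean, limit read from the data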;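 also: 0% = DMSO neutral controls and 100% = 20 µM radicicol positive controls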
TIM10 inh – inhibits growth of TIM10 yeast strain | S. cerevisiae TIM10 strain growth, BacTiter-Glo luminescence, 24 h | inhibition, % at 10 µM | 330,000 compounds, 1.4% hits;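 active = inhibition of 40% or more at the single tested concentration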;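 also: wild-type TIM10 isogenic control strain grown at permissive 25 °C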
NALP3 yeast inh – blocks the NALP3 inflammasome reconstituted in yeast | Yeast reconstituted NLRP3/ASC/caspase-1, beta-gal luminescence, 24 h | inhibition, % at 10 µM | 330,000 compounds, 0.39% hits;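 active = inhibition of 50% or more; inactive = inhibition below 50%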;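 also: plate controls were induced DMSO wells for no effect and uninduced yeast grown without galactose for full effect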
tim10-1 inh – growth inhibitors of tim10-1 mutant yeast | S. cerevisiae tim10-1 ts strain growth, BacTiter-Glo, 24 h | 330,000 compounds, 2.2% hits | inhibition, % at 20 µM;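 active = inhibition of at least 40%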;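 also: mutant grown at 25 °C; 0% = DMSO wells with yeast and 100% = wells holding no yeast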
tim23-1 inh – tim23-1 yeast growth inhibition; S. cerevisiae tim23-1 growth, BacTiter-Glo luminescence, 24 h; inhibition, % at 20 µM; 330,000 compounds, 1.3% hits; AID 463212;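 active = growth inhibition of the mutant yeast at or above 50%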;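 also: temperature-sensitive mutant grown at 25 °C; plate controls were DMSO-treated mutant yeast for no effect and medium wells lacking yeast for full effect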
tim10-1 confirm – tim10-1 yeast growth inhibition, confirmed | 7,400 compounds, 56% hits | inhibition, % at 20 µM | shares compounds with tim10-1 inh | AID 463213 | S. cerevisiae tim10-1 ts strain growth, BacTiter-Glo, 24 h;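 active = inhibition of yeast growth at or above a set limit in either of two repeat tests at 20 µM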;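 also: tim10-1 mutant grown at permissive 25 °C to find synthetic lethal compounds; 0% = DMSO yeast wells and 100% = medium wells without yeast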
* = called active by the depositor; . = no result shown. Rows were chosen to be rich in hits. Some 3.7% of all compounds tested hit in one or more screens of this group.

SMILES	PfHsp90 set2	TIM10 inh	NALP3 yeast inh	tim10-1 inh	tim23-1 inh	tim10-1 confirm
Cc1ccc(-c2nn(-c3ccccc3)cc2C(=O)N2CCOCC2)cc1	-0.9	32.0	-4.7	40.2*	35.7	23.9
CC1CCC(NC(=O)CNC(=O)Cc2cccc3ccccc23)CC1 (stereo unspecified)	12.9	6.4	11.8	16.6	17.0	.
CCOC(=O)C1=C(c2ccccc2)O/C(=C(/C#N)C(F)(F)F)S1	.	39.9	-4.3	47.3*	43.7	38.8*
CC(=O)Nc1nc2ccccc2n1Cc1ccccc1C	-20.2	13.3	-8.4	46.4*	17.8	27.5
CCCCCC(=O)Nc1nc(C)c(-c2csc(Nc3ccc(Cl)cc3)n2)s1	3.6	27.8	12.0	40.6*	21.1	25.6
COC(=O)CNC(=O)CSc1nc2sccc2c(=O)n1-c1ccccc1	0.2	10.2	12.3	14.9	5.9	.
Nc1ncnc(Oc2cccc(C(F)(F)F)c2)c1[N+](=O)[O-]	14.1	9.7	-21.2	42.8*	43.0	27.2
COc1ccc(/C(N)=N/OC(=O)CCc2ccccc2)cc1OC	19.3	17.6	13.7	9.2	-1.1	.
O=C(CSc1nc(-c2ccccc2)cc(=O)[nH]1)N1CCOCC1	-6.3	2.1	-2.1	-3.0	1.3	.
CC(=O)c1ccc(NC(=S)N2c3ccccc3CC2C)cc1 (stereo unspecified)	5.7	9.9	14.7	-19.0	24.8	.
Cc1nnc(SC2CC(=O)N(c3ccccc3)C2=O)s1 (stereo unspecified)	11.8	17.7	16.3	46.9*	22.8	37.9*
Cc1ccc(-n2ccnc(SCC(=O)NC3CCCCC3)c2=O)cc1F	.	4.4	5.0	44.0*	30.6	13.1
Cc1cc(C)n2nc(-c3cccc(Br)c3)cc2n1	-1.8	3.2	49.4	27.9	32.2	.
CN(C)S(=O)(=O)c1cccc(NC(=O)COc2cccc3ccccc23)c1	.	16.0	7.1	41.1*	30.0	32.7*
CCCc1[nH][nH]c(=O)c1C(c1ccc(Cl)cc1)C(C#N)C#N (stereo unspecified)	0.4	36.5	30.8	45.9*	41.9	24.0
CCc1ccc(CNC(=O)C2CCN(S(=O)(=O)N3CCC4(CC3)OCCO4)CC2)cc1	6.4	13.9	7.5	21.0	15.8	.
COC(C(=O)Nc1ccc(F)cc1F)c1ccccc1 (stereo unspecified)	-3.1	-2.5	0.0	7.7	14.7	.
CCc1nc2ccc(C(=O)N3CCN(c4cccc(C(F)(F)F)c4)CC3)cc2nc1CC	10.0	22.0	10.3	42.1*	37.5	19.1
O=C(NCc1cccnc1)C1CCN(S(=O)(=O)N2CCOCC2)CC1	10.2	-0.8	-6.9	-6.7	-2.9	.
CCOc1ccc(C(=O)N2CCN(c3cccc(Cl)c3)CC2)cc1	7.3	4.3	7.6	13.9	35.4	.
CCCC(=O)NC(=S)Nc1ccc(Cl)cn1	14.1	38.9	20.0	45.1*	46.9	31.9*
Cn1c(=O)c(C(=O)NNC(=O)c2cccc(Cl)c2)c(O)c2ccccc21	-12.3	24.8	27.3	-37.1	40.9	.
Cc1ccc(C2=NN(C(=O)CSc3nnnn3C)C(c3ccco3)C2)cc1 (stereo unspecified)	9.5	8.5	9.7	2.6	20.8	.
Cc1cc(C)c(OCC(=O)Nc2ccc(S(=O)(=O)N3CCCC3)cc2)c(C)c1	-11.6	26.8	15.5	40.7*	42.6	38.5*
CCOc1ccc(OCC)c(S(=O)(=O)N2CCCCC2C)c1 (stereo unspecified)	8.6	20.2	-0.7	42.6*	46.0	10.9
SMILES	PfHsp90 set2	TIM10 inh	NALP3 yeast inh	tim10-1 inh	tim23-1 inh	tim10-1 confirm
O=C(COC(=O)c1ccc(-c2ccc([N+](=O)[O-])cc2)o1)NC(=O)NC1CCCCC1	-6.4	1.3	4.5	41.6*	35.1	18.6
Cc1ccnc(SCCn2c(N3CC(C)OC(C)C3)nc3c2c(=O)n(C)c(=O)n3C)n1 (stereo unspecified)	3.1	9.6	3.1	12.9	8.5	.
COCCCNC(=S)N/N=C/c1ccc2c(c1)OCO2	4.6	24.2	-4.0	40.9*	35.2	14.3
COc1ccc(OC)c(C(C)NC(=S)NC2CCCCC2)c1 (stereo unspecified)	-32.2	30.6	27.9	42.4*	27.3	11.1
COc1ccc(-c2oc3ccc(N4CCOCC4)cc3c2C#CC2(O)CCCCC2)cc1	-4.4	23.0	0.3	41.1*	35.7	12.4
Brc1cc(Br)c2ncnc(N3CCCCC3)c2c1	-4.2	2.4	-15.3	45.7*	47.5	12.4
CCOC(=O)c1c(C)[nH]c(C(=O)OCC(=O)N2CCN(S(=O)(=O)c3ccc(C)cc3C)CC2)c1C	-16.1	2.6	1.7	8.8	5.0	.
O=S(=O)(Nc1ccccc1)c1ccc(-c2cnc(C3CC3)o2)cc1	20.5	2.7	1.9	45.5*	33.7	-38.3
COC(=O)COc1ccc(S(=O)(=O)N2CCN(c3ccccc3F)CC2)cc1C	-17.7	8.4	0.4	41.3*	23.7	30.9*
Cc1ccc(-c2nn3c(C)nnc3c3ccccc23)cc1S(=O)(=O)NCCO	-19.1	1.4	3.9	2.0	14.9	.
N/C(=N\OC(=O)Cc1ccc([N+](=O)[O-])cc1)c1cccc(Br)c1	.	13.0	4.8	58.0*	24.1	50.0*
COC(=O)c1cn(-c2ccccc2)nc1-c1ccc(OC)c(OC)c1	-11.4	15.1	21.4	41.6*	37.6	8.7
CSc1ccccc1C(=O)NCCS(=O)(=O)N1CCN(c2ccc(F)cc2)CC1	40.2	-3.9	11.4	3.5	4.5	.
Cc1cc2nc(-c3ccc4c(c3)CCC4)ccn2n1	-14.7	-22.9	17.3	41.0*	18.8	19.9
COC(=O)c1[nH]c2cc(C)ccc2c1NC(=O)CN1CCCc2ccccc21	-0.4	19.1	23.5	37.8	21.3	.
N#CCCN1CCC(NC(=O)OCc2ccccc2)CCC1=O (stereo unspecified)	-2.0	2.7	4.0	-8.6	3.2	.
O=S(=O)(/N=C(/Sc1ccccc1)c1ccccc1)c1ccccc1	-5.1	38.7	12.0	51.5*	30.5	43.0*
Cc1ccc2[nH]c3c(c2c1)CN(C(=O)CN1c2ccc(F)cc2CCC1C)CC3 (stereo unspecified)	-32.5	29.0	23.6	42.7*	41.0	37.6*
Cc1cc(Cl)n2ncc(-c3ccccc3)c2n1	-24.0	20.1	22.4	29.5	21.0	.
Cc1ccc(OCC(=O)NCCNC(=O)c2ccncc2)cc1	-10.8	4.0	-4.3	-9.2	-1.4	.
Cc1ccc(C)c(NS(=O)(=O)c2ccc(-c3cnc(C4CC4)o3)cc2)c1	-12.7	0.2	12.0	35.9	42.4	.
NCCCCCc1nnc(SCC(=O)c2ccc(Cl)cc2)o1	4.4	-15.6	20.6	6.6	10.5	.
Cc1cc2c(=O)n(C)c(SCC(=O)Nc3cccc(F)c3)nc2s1	17.8	9.9	9.5	11.2	-1.5	.
CC1CCc2c(sc(NS(=O)(=O)c3ccccc3)c2C(=O)OC(C)C)C1 (stereo unspecified)	10.0	19.6	-1.1	32.2	6.7	.
COc1ccc(CCNC(=O)NC23CC4CC(CC(C4)C2)C3)cc1	-37.2	24.1	7.3	45.1*	37.6	35.5*
